Reference: the supplement of paper PMC6555819

Key:
Test in all cases: PBM binding z-score (relative to random genomic background probes); higher = stronger binding; sequences stand for … in GC…GCGATTGACAGCGTAGAATGAAGG
[1] = system: FXR:RXRa (NR concentration 270 nM, RXRa partner concentration 90 nM)
How it was run: (§1)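 The probes on custom Agilent 4×180K protein-binding microarrays were double-stranded, with 34-nt variable regions bearing direct-repeat seeds, single-nucleotide variants, half-site ablations and random human genomic background sequences. Incubation lasted 1 h with ligand-free nuclear receptor dimers in PBS pH 7.4, 2% milk, 0.02% Triton X-100, 1 mM DTT, 0.2 mg/mL BSA and 0.4 mg/ml salmon testes DNA. Antibodies against each partner (one per run) detected bound dimers, and fluorescence scans were regression-normalized. Binding z-scores take the random background probes as reference.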

[2] = system: LXRa:RXRa (NR concentration 270 nM, RXRa partner concentration 90 nM)
How it was run: as §1

[3] = system: LXRa homodimer (NR concentration 270 nM)
How it was run: as §1

[4] = system: LXRb:RXRa (NR concentration 270 nM, RXRa partner concentration 90 nM)
How it was run: as §1

[5] = system: LXRb homodimer (NR concentration 270 nM)
How it was run: as §1

[6] = system: PPARa:RXRa (NR concentration 270 nM, RXRa partner concentration 90 nM)
How it was run: as §1

[7] = system: PPARg:RXRa (NR concentration 180 nM, RXRa partner concentration 90 nM)
How it was run: as §1

[8] = system: PPARg:RXRa 270nM:90nM, anti-RXR (NR concentration 270 nM, RXRa partner concentration 90 nM)
How it was run: as §1

[9] = system: PPARg:RXRa 30nM:10nM, anti-RXR (NR concentration 30 nM, RXRa partner concentration 10 nM)
How it was run: as §1

[10] = system: PPARg:RXRa 90nM:30nM, anti-RXR (NR concentration 90 nM, RXRa partner concentration 30 nM)
How it was run: as §1

AGTCAAAGTTCAGGACGAGGTAACGTATAGCACG
PBM binding z-score [1]: 4.44
PBM binding z-score [2]: 4.03
PBM binding z-score [3]: 1.43
PBM binding z-score [4]: 1.92
PBM binding z-score [5]: 0.317
PBM binding z-score [6]: 3.43
PBM binding z-score [7]: 4.7
PBM binding z-score [8]: 5.09
PBM binding z-score [9]: 2.17
PBM binding z-score [10]: 4.27

CACACTAGGTCACCGGAAGGTCAAAGTCCGCATG
PBM binding z-score [1]: 6.4
PBM binding z-score [2]: 6.18
PBM binding z-score [3]: 6.43
PBM binding z-score [4]: 5.72
PBM binding z-score [5]: 2.16
PBM binding z-score [6]: 6.24
PBM binding z-score [7]: 8.71
PBM binding z-score [8]: 7.07
PBM binding z-score [9]: 4.59
PBM binding z-score [10]: 6.32

GCTCGGAGGACTAGGTCAGAGCTTTGTCCGTAGA
PBM binding z-score [1]: -0.693
PBM binding z-score [2]: -0.505
PBM binding z-score [3]: -1.09
PBM binding z-score [4]: -0.622
PBM binding z-score [5]: -1.5
PBM binding z-score [6]: 0.919
PBM binding z-score [7]: 0.339
PBM binding z-score [8]: 1.04
PBM binding z-score [9]: -1.04
PBM binding z-score [10]: 0.269

TTACCCAGGTGAAGGTCGTTGATCCCTCTGTAGA
PBM binding z-score [1]: 1.67
PBM binding z-score [2]: 1.53
PBM binding z-score [3]: -0.000155
PBM binding z-score [4]: 1.21
PBM binding z-score [5]: -0.632
PBM binding z-score [6]: 1.77
PBM binding z-score [7]: 0.932
PBM binding z-score [8]: 1.73
PBM binding z-score [9]: 0.687
PBM binding z-score [10]: 1.04

TCTATTAGTTGAAGGGGAACCGACGAGTCCGTTT
PBM binding z-score [1]: 1.21
PBM binding z-score [2]: 1.19
PBM binding z-score [3]: 0.437
PBM binding z-score [4]: 1.19
PBM binding z-score [5]: 0.829
PBM binding z-score [6]: 1.23
PBM binding z-score [7]: 0.0273
PBM binding z-score [8]: 2.51
PBM binding z-score [9]: 4.36
PBM binding z-score [10]: 3.48

ACTTACAGGTCAACGAGGTTATAGCACGCGTATA
PBM binding z-score [1]: 6.79
PBM binding z-score [2]: 5.97
PBM binding z-score [3]: 3.32
PBM binding z-score [4]: 4.66
PBM binding z-score [5]: 1.8
PBM binding z-score [6]: 5.76
PBM binding z-score [7]: 5.5
PBM binding z-score [8]: 5.63
PBM binding z-score [9]: 2.14
PBM binding z-score [10]: 4.37

CGAACTAGGTCAAGGACACTGAATCTCCGCACGC
PBM binding z-score [1]: 3.6
PBM binding z-score [2]: 2.34
PBM binding z-score [3]: 0.392
PBM binding z-score [4]: 1.61
PBM binding z-score [5]: -0.129
PBM binding z-score [6]: 4.59
PBM binding z-score [7]: 7.39
PBM binding z-score [8]: 6.12
PBM binding z-score [9]: 3.48
PBM binding z-score [10]: 5.6

TAGCCTAGGTCATGCGGGCCCGTATAGTGTCGGC
PBM binding z-score [1]: 3.96
PBM binding z-score [2]: 3.12
PBM binding z-score [3]: 0.169
PBM binding z-score [4]: 1.59
PBM binding z-score [5]: 0.214
PBM binding z-score [6]: 3.37
PBM binding z-score [7]: 1.74
PBM binding z-score [8]: 2.29
PBM binding z-score [9]: 0.0314
PBM binding z-score [10]: 1.22

CAAACTAGGTAAAGGTCAAAGTCGGTTTGTGCCA
PBM binding z-score [1]: 6.46
PBM binding z-score [2]: 6.21
PBM binding z-score [3]: 5.75
PBM binding z-score [4]: 5.55
PBM binding z-score [5]: 2.15
PBM binding z-score [6]: 6.23
PBM binding z-score [7]: 7.83
PBM binding z-score [8]: 7.43
PBM binding z-score [9]: 6.03
PBM binding z-score [10]: 7.54

TCGAGTAGGTTAGTCGGGGCATTCGGCCAACATA
PBM binding z-score [1]: -0.18
PBM binding z-score [2]: -0.185
PBM binding z-score [3]: -0.523
PBM binding z-score [4]: 0.162
PBM binding z-score [5]: -0.854
PBM binding z-score [6]: 0.505
PBM binding z-score [7]: -0.197
PBM binding z-score [8]: 0.72
PBM binding z-score [9]: 0.731
PBM binding z-score [10]: 0.597

TACCCTAGGTCAGATCGGGCCAGTATACGCTATA
PBM binding z-score [1]: 2.3
PBM binding z-score [2]: 4.7
PBM binding z-score [3]: 5.49
PBM binding z-score [4]: 2.57
PBM binding z-score [5]: 2.46
PBM binding z-score [6]: 1.98
PBM binding z-score [7]: 1.12
PBM binding z-score [8]: 1.34
PBM binding z-score [9]: 0.45
PBM binding z-score [10]: 1.33

TAGCCTAGGTCCTTGGGCCAGTATAGTACGCATC
PBM binding z-score [1]: -1.55
PBM binding z-score [2]: -1.18
PBM binding z-score [3]: -1.24
PBM binding z-score [4]: -1.1
PBM binding z-score [5]: -1.16
PBM binding z-score [6]: -1.2
PBM binding z-score [7]: -0.0575
PBM binding z-score [8]: -0.847
PBM binding z-score [9]: -0.771
PBM binding z-score [10]: -0.944

CCTACTCGGCCAAAGGTCATTGATTCCAATGCTC
PBM binding z-score [1]: 4.86
PBM binding z-score [2]: 5.54
PBM binding z-score [3]: 4.99
PBM binding z-score [4]: 5.12
PBM binding z-score [5]: 1.98
PBM binding z-score [6]: 6.14
PBM binding z-score [7]: 10.1
PBM binding z-score [8]: 9.26
PBM binding z-score [9]: 8.85
PBM binding z-score [10]: 9.61

GGAACGGGGGCAAAGTTGATAGCATCTGTCGACG
PBM binding z-score [1]: 3.75
PBM binding z-score [2]: 3.32
PBM binding z-score [3]: 0.259
PBM binding z-score [4]: 4.64
PBM binding z-score [5]: 6.22
PBM binding z-score [6]: 5.56
PBM binding z-score [7]: 9.31
PBM binding z-score [8]: 8.52
PBM binding z-score [9]: 9.53
PBM binding z-score [10]: 9.94

ACTTACGGGTCAACGTGGTTATAGCACGCGTATA
PBM binding z-score [1]: 6.4
PBM binding z-score [2]: 4.01
PBM binding z-score [3]: 0.422
PBM binding z-score [4]: 3.75
PBM binding z-score [5]: 0.534
PBM binding z-score [6]: 5.52
PBM binding z-score [7]: 5.08
PBM binding z-score [8]: 5.39
PBM binding z-score [9]: 1.88
PBM binding z-score [10]: 4.03

AGAATGAGATTATTAAGATCAGGGAATTGCGGTC
PBM binding z-score [1]: -1.55
PBM binding z-score [2]: -0.864
PBM binding z-score [3]: -0.323
PBM binding z-score [4]: -0.702
PBM binding z-score [5]: -0.452
PBM binding z-score [6]: -0.715
PBM binding z-score [7]: 0.449
PBM binding z-score [8]: -0.292
PBM binding z-score [9]: -0.0999
PBM binding z-score [10]: -0.261

AGTATTAGTTGACTTAGGGCAACCGATACGACGC
PBM binding z-score [1]: 0.048
PBM binding z-score [2]: 0.00134
PBM binding z-score [3]: 0.42
PBM binding z-score [4]: 0.0482
PBM binding z-score [5]: 0.3
PBM binding z-score [6]: 0.128
PBM binding z-score [7]: 0.82
PBM binding z-score [8]: 0.435
PBM binding z-score [9]: 0.448
PBM binding z-score [10]: 0.623

AGTATGAGGTTATTAAGATCAGGGAATTGCGGTC
PBM binding z-score [1]: 1.55
PBM binding z-score [2]: 1.75
PBM binding z-score [3]: 0.568
PBM binding z-score [4]: 1.52
PBM binding z-score [5]: 0.578
PBM binding z-score [6]: 2.12
PBM binding z-score [7]: 0.776
PBM binding z-score [8]: 1.12
PBM binding z-score [9]: 0.453
PBM binding z-score [10]: 0.816

ATATGTAGGTTAGCTGGGATCATTCAGACTAGGC
PBM binding z-score [1]: 0.641
PBM binding z-score [2]: 0.823
PBM binding z-score [3]: 0.0491
PBM binding z-score [4]: 0.629
PBM binding z-score [5]: 0.181
PBM binding z-score [6]: 2.71
PBM binding z-score [7]: 3.18
PBM binding z-score [8]: 2.72
PBM binding z-score [9]: 0.999
PBM binding z-score [10]: 1.85

CAAACTAGGTCAAGGTCAAAATCGGTTTGTGCCA
PBM binding z-score [1]: 6.5
PBM binding z-score [2]: 5.02
PBM binding z-score [3]: 3.14
PBM binding z-score [4]: 4.66
PBM binding z-score [5]: 1.58
PBM binding z-score [6]: 6.16
PBM binding z-score [7]: 9.66
PBM binding z-score [8]: 7.73
PBM binding z-score [9]: 6.38
PBM binding z-score [10]: 7.81

CCGACTGGGGCAGAAAGGTTACCCTACCATCCGG
PBM binding z-score [1]: 0.191
PBM binding z-score [2]: 0.465
PBM binding z-score [3]: -0.126
PBM binding z-score [4]: 0.448
PBM binding z-score [5]: -1.02
PBM binding z-score [6]: 1.5
PBM binding z-score [7]: 1.17
PBM binding z-score [8]: 2.33
PBM binding z-score [9]: 0.336
PBM binding z-score [10]: 1.78

CCTACCGGGCCATTCAGAGGTCATTGATCATATG
PBM binding z-score [1]: 3.15
PBM binding z-score [2]: 4.65
PBM binding z-score [3]: 6.83
PBM binding z-score [4]: 4.07
PBM binding z-score [5]: 0.358
PBM binding z-score [6]: 3.77
PBM binding z-score [7]: 1.05
PBM binding z-score [8]: 2.26
PBM binding z-score [9]: 0.311
PBM binding z-score [10]: 1.27

CCTGCTAGGTCAATGATCAGCTAAAGCAGCTCGC
PBM binding z-score [1]: 2.71
PBM binding z-score [2]: 1.96
PBM binding z-score [3]: -0.345
PBM binding z-score [4]: 1.3
PBM binding z-score [5]: -0.139
PBM binding z-score [6]: 2.62
PBM binding z-score [7]: 1.98
PBM binding z-score [8]: 2.46
PBM binding z-score [9]: 0.000172
PBM binding z-score [10]: 1.24
